Reference: PubChem BioAssay (NCATS)
Results filed as inconclusive are left out. Active and inactive are the calls of the source. The call rests on the fitted dose curve; in most records, active means well fitted cell-killing curve with a large enough effect; inconclusive means small, poorly fitted or top-dose-only effect, or effect the other way; inactive means flat fitted curve, though single readings scatter.

What was measured:
Assay in all cases: Primary qHTS to identify gynecologic anti-cancer compounds using libraries of approved drugs and bioactive compounds (AID 1345084); further: nearly all actives have a fitted effect of over 55% in size
CAOV3 = details: Gynecologic cancer cell panel viability, ATPlite luminescence, 48 h; series mostly up to 57.5 µM
Summary of the method: (§1)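 Five-concentration response, 48 h; readout is ATP-driven luciferase luminescence.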

CASKI = details: Gynecologic cancer cell panel viability, ATPlite luminescence, 48 h; series mostly up to 57.5 µM
Summary of the method: as §1

Es-2 = details: Gynecologic cancer cell panel viability, ATPlite luminescence, 48 h; series mostly up to 57.5 µM
Summary of the method: as §1

HeLa = details: Gynecologic cancer cell panel viability, ATPlite luminescence, 48 h; series mostly up to 57.5 µM
Summary of the method: as §1

Hek293T = details: Gynecologic cancer cell panel viability, ATPlite luminescence, 48 h, control line for the selectivity index; series mostly up to 57.5 µM
Summary of the method: as §1

JEG-3 = details: Gynecologic cancer cell panel viability, ATPlite luminescence, 48 h; series mostly up to 57.5 µM
Summary of the method: as §1

OV90 = details: Gynecologic cancer cell panel viability, ATPlite luminescence, 48 h; series mostly up to 57.5 µM
Summary of the method: as §1

PA-1 = details: Gynecologic cancer cell panel viability, ATPlite luminescence, 48 h; series mostly up to 57.5 µM
Summary of the method: as §1

SKOV3 = details: Gynecologic cancer cell panel viability, ATPlite luminescence, 48 h; series mostly up to 57.5 µM
Summary of the method: as §1

Tov-21-G = details: Gynecologic cancer cell panel viability, ATPlite luminescence, 48 h; series mostly up to 57.5 µM
Summary of the method: as §1

Tov112D = details: Gynecologic cancer cell panel viability, ATPlite luminescence, 48 h; series mostly up to 57.5 µM
Summary of the method: as §1
On the % scale 0 is the no-effect control and ±100 the full control effect.

C=C1CCC2C(C)(C(=O)O)CC(O)CC2(C)C1CC/C(C)=C/C(=O)O (stereo not drawn)
inactive: Potency (CAOV3) | Potency (CASKI) | Potency (Es-2) | Potency (HeLa) | Potency (Hek293T) | Potency (JEG-3) | Potency (OV90) | Potency (PA-1) | Potency (SKOV3) | Potency (Tov-21-G) | Potency (Tov112D)

NCc1c[nH]c(=S)n1C1CCc2c(F)cc(F)cc2C1 (stereo not drawn)
inactive: Potency (CAOV3) | Potency (CASKI) | Potency (Es-2) | Potency (HeLa) | Potency (Hek293T) | Potency (JEG-3) | Potency (OV90) | Potency (PA-1) | Potency (SKOV3) | Potency (Tov-21-G) | Potency (Tov112D)

CC1CCCC2OC2C(=O)c2c(O)cc(O)cc2CC(=O)O1 (stereo not drawn)
inactive: Potency (CAOV3) | Potency (CASKI) | Potency (Es-2) | Potency (HeLa) | Potency (Hek293T) | Potency (JEG-3) | Potency (OV90) | Potency (PA-1) | Potency (SKOV3) | Potency (Tov-21-G) | Potency (Tov112D)

CC(=O)N(O)CCCCCN1C(=O)CCC1=O
inactive: Potency (CAOV3) | Potency (CASKI) | Potency (Es-2) | Potency (HeLa) | Potency (Hek293T) | Potency (JEG-3) | Potency (OV90) | Potency (PA-1) | Potency (SKOV3) | Potency (Tov-21-G) | Potency (Tov112D)

CC(C)CC1(C(=O)OCc2ccc(O[C@@H]3O[C@H](CO)[C@@H](O)[C@H](O)[C@H]3O)cc2)CC(=O)OC(C(=O)O)CC(=O)OCC2OC(O1)C(OC(=O)/C=C/c1ccc(O)cc1)C(O)C2O (stereo partly drawn)
inactive: activity change, negative = cytotoxicity (CAOV3) 1.66% [at 11.6 µM] | activity change, negative = cytotoxicity (CASKI) -1.89% [at 11.6 µM] | activity change, negative = cytotoxicity (Es-2) 11.3% [at 11.6 µM] | activity change, negative = cytotoxicity (HeLa) 0% [at 11.6 µM] | activity change, negative = cytotoxicity (Hek293T) 5.47% [at 11.6 µM] | activity change, negative = cytotoxicity (JEG-3) 1.44% [at 11.6 µM] | activity change, negative = cytotoxicity (OV90) -14.4% [at 11.6 µM] | activity change, negative = cytotoxicity (PA-1) -8.97% [at 11.6 µM] | activity change, negative = cytotoxicity (SKOV3) -14.9% [at 11.6 µM] | activity change, negative = cytotoxicity (Tov-21-G) -1.82% [at 11.6 µM] | activity change, negative = cytotoxicity (Tov112D) 0.377% [at 11.6 µM]

C[C@@H](OC(=O)/C=C/c1ccc(O)cc1)C1=C[C@]2(C=C[C@@H]3C(C(=O)O)=CO[C@@H](O[C@@H]4O[C@H](CO[C@@H]5O[C@H](CO)[C@@H](O)[C@H](O)[C@H]5O)[C@@H](O)[C@H](O)[C@H]4O)[C@@H]32)OC1=O
inactive: Potency (CAOV3) | Potency (CASKI) | Potency (Es-2) | Potency (HeLa) | Potency (Hek293T) | Potency (JEG-3) | Potency (OV90) | Potency (PA-1) | Potency (SKOV3) | Potency (Tov-21-G) | Potency (Tov112D)

O=C1CC(c2ccc([N+](=O)[O-])cc2)=NN1c1ccccc1
inactive: Potency (CAOV3) | Potency (CASKI) | Potency (Es-2) | Potency (HeLa) | Potency (Hek293T) | Potency (JEG-3) | Potency (OV90) | Potency (PA-1) | Potency (SKOV3) | Potency (Tov-21-G) | Potency (Tov112D)

CC(C)=CCCC1(C)Oc2cc3c(c4c2C2C(O4)C(C)(O)CCC21)CN(C(CCC(=O)O)C(=O)O)C3=O (stereo not drawn)
inactive: Potency (CAOV3) | Potency (CASKI) | Potency (Es-2) | Potency (HeLa) | Potency (Hek293T) | Potency (JEG-3) | Potency (OV90) | Potency (PA-1) | Potency (SKOV3) | Potency (Tov-21-G) | Potency (Tov112D)
